Data as given in PubChem BioAssay (Tox21).
Unmarked numbers belong to inactive results. Inconclusive results are not listed. A call without a number means that no potency is given here. Active and inactive are the calls of the source. Unless noted, the call rests on the fitted dose curve; in most records, active means well fitted curve in the direction sought with a large enough effect in the repeat runs; inconclusive means weak or mixed curves; inactive means no such curve, though single readings can be large; an effect the other way counts as inactive or inconclusive.

Assays:
[1] = biological target: Thyrotropin receptor (Homo sapiens) (UniProt P16473); assay: qHTS assay to identify small molecule antagonists of the thyroid stimulating hormone receptor (TSHR) signaling pathway (AID 1259385; calls by dose curve; further: nearly all actives have a fitted effect of over 20% in size)
Method in brief: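 TSHR-HEK293 cells were plated and held 18 h at 37C/5% CO2, then given compound plus Ro20-1724 and stimulated with TSH at 1.5 ng/mL final. After 30 min at room temperature, cAMP was detected with cAMP-d2/anti-cAMP-cryptate (1 h) by fluorescence.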

[2] = qHTS assay to identify small molecule agonists of the estrogen receptor alpha (ER-alpha) signaling pathway in the presence of an antagonist - cell viability counter screen (AID 1259386);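 further: series mostly up to about 92 µM; cells exposed to compounds for 22 h at 37 °C before the viability read; nearly all actives have a fitted effect of over 30% in size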
Method in brief: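 Read-out: CellTiter-Fluor fluorescence after 1hr reagent incubation, measured in the same wells as the luciferase readout. VM7Luc4E2 cells were exposed to 15 compound concentrations with 10.0nM ICI-182,780 for 22hr at 37C.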

[3] = biological target: Progesterone receptor (Homo sapiens) (UniProt P06401); assay: qHTS assay to identify small molecule agonists of the progesterone receptor (PR) signaling pathway (AID 1346784; calls by dose curve; further: nearly all actives have a fitted effect of over 30% in size; further: potency means the concentration at half of the fitted maximal effect)
Method in brief: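 The screen uses PR-UAS-bla HEK 293T cells in charcoal-stripped serum (2%). Compounds are applied for 16 hr at 37C after a 6 hr pre-incubation, and reporter activity is detected with a FRET beta-lactamase substrate after 2 hr at room temperature.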

[4] = biological target: Progesterone receptor (Homo sapiens) (UniProt P06401); assay: qHTS assay to identify small molecule antagonists of the progesterone receptor (PR) signaling pathway (AID 1346795; active means well fitted inhibition curve with a large enough effect in the signal ratio in the repeat runs, not every such curve was filed as active; the % refers to the signal ratio)
Method in brief: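 After 6 hr plating at 37C in 2% stripped-serum medium, PR-UAS-bla HEK293T cells got compounds, then 1 nM R5020. Sixteen hours later, LiveBLAzer substrate was applied for 2 hr at room temperature and fluorescence was recorded.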

[5] = qHTS assay to identify small molecule antagonists of the progesterone receptor (PR) signaling pathway - cell viability counter screen (AID 1346798); further: series mostly up to about 92 µM; nearly all actives have a fitted effect of over 50% in size
Method in brief: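 Viability was determined by ATP-based luminescence (CellTiter-Glo) in PR-UAS-bla HEK293T cells cultured in 2% charcoal-stripped serum and incubated 16 hr with compounds under R5020 stimulation.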

[6] = qHTS assay to identify small molecule agonists of the progesterone receptor (PR) signaling pathway - cell viability counter screen (AID 1346799; calls by dose curve; further: nearly all actives have a fitted effect of over 45% in size)
Method in brief: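 Viability was scored by ATP luminescence (CellTiter-Glo, 30 min, room temperature) in the same wells used for the reporter readout, after 16 hr compound exposure of PR-UAS-bla HEK293T cells.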

[7] = qHTS assay to identify small molecule antagonists of the TGF-beta/Smad signaling pathway - cell viability counter screen (AID 1346824); further: nearly all actives have a fitted effect of over 50% in size
Method in brief: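 SBE-bla HEK 293T cells were plated overnight at 37 C, then given compounds in DMSO plus TGF-beta1 (added as 0.25 ng/mL solution) for 5 hr. After the bla read, CellTiter-Glo was added to the same wells and luminescence read after 30 min at room temperature.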

[8] = qHTS assay to identify small molecule agonists of the TGF-beta/Smad signaling pathway (AID 1346859; active means well fitted activation curve with a large enough effect in the signal ratio in the repeat runs, not every such curve was filed as active; the % refers to the signal ratio; further: series mostly up to about 77 µM)
Method in brief: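 Dual-wavelength fluorescence (460/530 nm emission) quantified beta-lactamase expression under the Smad binding element in HEK 293T cells following 5 hr compound treatment at 37 C.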

[9] = biological target: Thyrotropin-releasing hormone receptor (Homo sapiens) (UniProt P34981); assay: qHTS assay to identify small molecule antagonists of the thyrotropin-releasing hormone receptor (TRHR) signaling pathway (AID 1346877; active means well fitted inhibition curve with a large enough effect in the repeat runs, not every such curve was filed as active; further: series mostly up to about 51 µM)
Method in brief: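 HEK293/TRHR cells, 18 h, 37 °C; Ca2+ dye 2 h; cpd 5 min RT; TRH 1 nM final; fluorescence read 3 min, 1 s intervals; 15 concs, triplicate.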

[10] = biological target: Thyrotropin-releasing hormone receptor (Homo sapiens) (UniProt P34981); assay: qHTS assay to identify small molecule agonists of the thyrotropin-releasing hormone receptor (TRHR) signaling pathway (AID 1346891; calls by dose curve;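 further: HEK293 cells expressing TRHR with calcium dye readout; series mostly up to about 58 µM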)
Method in brief: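 Kinetic fluorescence (3 min, 1 s intervals) reported intracellular calcium after compound transfer onto TRHR-Hek293 cells pre-loaded with dye for 2 h at 37 °C.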

[11] = Human pregnane X receptor (PXR) small molecule agonists, qHTS cell viability counter screen (AID 1346977); further: nearly all actives have a fitted effect of over 50% in size
Method in brief: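 HepG2 cells stably carrying the PXR-Luc reporter are cultured with 5% charcoal-stripped FBS and treated with compounds for 24hr. CellTiter-Fluor is added at 23hr and fluorescence is read after 1hr.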

[12] = Caspase-3/7 induction in HepG2 cells by small molecules, qHTS assay (AID 1346978); further: nearly all actives have a fitted effect of over 15% in size
Method in brief: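 Wild-type HepG2 cells (2,000/well) were settled 5 h at 37 C, 5% CO2, then exposed to compounds in DMSO for 17 h. Caspase-3/7 activity was read by luminescence 30 min after adding Caspase-Glo 3/7 reagent at room temperature.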

[13] = biological target: Nuclear receptor subfamily 1 group I member 2 (Homo sapiens) (UniProt O75469); assay: Human pregnane X receptor (PXR) small molecule agonists, qHTS assay (AID 1346982); further: nearly all actives have a fitted effect of over 35% in size
Method in brief: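 HepG2 PXR-Luc reporter line, 5% charcoal-stripped FBS; 5 hr pre-incubation, compound (DMSO) 24 hr at 37 C/5% CO2; ONE-Glo 30 min RT; luminescence read-out.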

[14] = qHTS assay to identify small molecule agonists of the TGF-beta/Smad signaling pathway - cell viability counter screen (AID 1346829); further: top concentration of the series differs between compounds; nearly all actives have a fitted effect of over 45% in size
Method in brief: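 Compound-treated SBE-bla HEK 293T cells (5 hr, 37 C) were assessed for viability with CellTiter-Glo in parallel with the reporter read.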

[15] = Caspase-3/7 induction in CHO-K1 cells by small molecules, qHTS cell viability counter screen (AID 1346979); further: nearly all actives have a fitted effect of over 35% in size
Method in brief: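 Seeding: 1,500 CHO-K1 cells/well. Rest: 5hr, 37C. Treatment: compounds in DMSO, 16hr. Read: CellTiter-Fluor, 1hr, fluorescence.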

[16] = Caspase-3/7 induction in CHO-K1 cells by small molecules, qHTS assay (AID 1346980); further: nearly all actives have a fitted effect of over 15% in size
Method in brief: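 Wild-type cells were seeded at 1,500 per well and settled 5 hr at 37 C, 5% CO2, then exposed to DMSO-dissolved compounds for 17 hr. Caspase-Glo 3/7 reagent was added, and luminescence was read after 30min at room temperature.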

[17] = Caspase-3/7 induction in HepG2 cells by small molecules, qHTS cell viability counter screen (AID 1346981); further: series mostly up to about 92 µM; nearly all actives have a fitted effect of over 30% in size
Method in brief: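 Fluorescence read-out of live-cell protease activity (CellTiter-Fluor) after 1 hr with reagent. This was measured in the same wells as the caspase-3/7 luminescence, on HepG2 cells exposed to DMSO-dissolved compounds for 16 hr at 37 C.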

[18] = biological target: Nuclear receptor subfamily 1 group I member 2 (Rattus norvegicus) (UniProt Q9R1A7); assay: Rat pregnane X receptor (rPXR) activation by small molecules, qHTS assay (AID 1346983); details: rPXR luciferase reporter cells, One-Glo luminescence, 24 h; active compounds read high; further: nearly all actives have a fitted effect of over 20% in size
Method in brief: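 Cell-based rPXR luciferase reporter assay, 2,000 cells per well, rested 5hr at 37 C before compound addition in DMSO, then 24 hr at 37 C. One-Glo reagent was added and luminescence read after 30 min at room temperature.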

[19] = biological target: Nuclear receptor subfamily 1 group I member 2 (Homo sapiens) (UniProt O75469); assay: CYP3A4 induction through human pregnane X receptor (PXR) by small molecules, qHTS assay (AID 1346984); further: nearly all actives have a fitted effect of over 40% in size
Method in brief: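 HepG2-derived DPX-2 line carrying PXR plus a CYP3A4-promoter luciferase reporter; cells plated 5 hr, compound-exposed 24 hr at 37C. CYP3A4 activity probed with 3uM (final) Luciferin-IPA for 3hr, then luciferase read after One-Glo.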

[20] = biological target: Nuclear receptor subfamily 1 group I member 2 (Homo sapiens) (UniProt O75469); assay: Human pregnane X receptor (PXR) activation by small molecules, qHTS assay (AID 1346985); further: nearly all actives have a fitted effect of over 40% in size
Method in brief: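 DPX-2 cells (HepG2 co-transfected with a PXR response element and a CYP3A4-promoter luciferase construct) were seeded at 2,000 per well, rested 5 hr at 37C, then exposed to DMSO-dissolved compounds for 24 hr. Activation was read as luciferase luminescence.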

Sequence of Nuclear receptor subfamily 1 group I member 2 (Homo sapiens) (O75469 whole entry, looked up): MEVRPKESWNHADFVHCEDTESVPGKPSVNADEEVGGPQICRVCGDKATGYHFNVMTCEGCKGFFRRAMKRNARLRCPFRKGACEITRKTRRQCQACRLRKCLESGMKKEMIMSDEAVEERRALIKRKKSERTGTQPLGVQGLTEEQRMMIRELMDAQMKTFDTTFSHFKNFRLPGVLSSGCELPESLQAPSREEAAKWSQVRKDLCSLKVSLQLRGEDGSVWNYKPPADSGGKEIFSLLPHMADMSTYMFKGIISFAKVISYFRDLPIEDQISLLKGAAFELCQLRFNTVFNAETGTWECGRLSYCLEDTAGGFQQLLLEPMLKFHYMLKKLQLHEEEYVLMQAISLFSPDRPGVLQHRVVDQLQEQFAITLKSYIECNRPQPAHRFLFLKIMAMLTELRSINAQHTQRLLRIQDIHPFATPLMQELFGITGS
Sequence of Progesterone receptor (Homo sapiens) (P06401 whole entry, looked up): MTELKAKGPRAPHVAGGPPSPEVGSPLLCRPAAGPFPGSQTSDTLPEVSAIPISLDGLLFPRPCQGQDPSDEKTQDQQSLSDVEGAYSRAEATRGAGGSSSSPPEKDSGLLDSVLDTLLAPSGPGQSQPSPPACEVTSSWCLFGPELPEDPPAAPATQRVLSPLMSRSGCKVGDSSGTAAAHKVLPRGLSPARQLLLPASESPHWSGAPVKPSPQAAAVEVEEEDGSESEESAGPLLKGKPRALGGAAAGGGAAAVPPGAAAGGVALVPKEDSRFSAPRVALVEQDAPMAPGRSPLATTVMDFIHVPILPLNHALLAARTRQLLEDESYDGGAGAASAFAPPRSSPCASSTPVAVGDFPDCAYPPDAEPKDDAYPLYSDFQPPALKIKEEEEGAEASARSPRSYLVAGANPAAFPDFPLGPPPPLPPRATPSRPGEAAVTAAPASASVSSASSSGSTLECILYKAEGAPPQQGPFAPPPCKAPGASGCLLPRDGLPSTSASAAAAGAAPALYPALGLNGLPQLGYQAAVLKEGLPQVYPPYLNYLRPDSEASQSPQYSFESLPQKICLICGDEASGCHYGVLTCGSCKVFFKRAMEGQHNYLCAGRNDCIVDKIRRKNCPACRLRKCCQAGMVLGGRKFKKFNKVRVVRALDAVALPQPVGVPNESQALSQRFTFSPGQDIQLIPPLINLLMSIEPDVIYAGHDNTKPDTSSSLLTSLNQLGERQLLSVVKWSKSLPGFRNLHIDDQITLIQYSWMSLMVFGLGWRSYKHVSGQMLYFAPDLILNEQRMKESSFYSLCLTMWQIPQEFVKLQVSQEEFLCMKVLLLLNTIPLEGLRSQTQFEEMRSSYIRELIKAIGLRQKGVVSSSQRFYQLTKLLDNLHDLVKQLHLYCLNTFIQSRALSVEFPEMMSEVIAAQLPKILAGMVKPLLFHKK
Sequence of Thyrotropin receptor (Homo sapiens) (P16473 whole entry, looked up): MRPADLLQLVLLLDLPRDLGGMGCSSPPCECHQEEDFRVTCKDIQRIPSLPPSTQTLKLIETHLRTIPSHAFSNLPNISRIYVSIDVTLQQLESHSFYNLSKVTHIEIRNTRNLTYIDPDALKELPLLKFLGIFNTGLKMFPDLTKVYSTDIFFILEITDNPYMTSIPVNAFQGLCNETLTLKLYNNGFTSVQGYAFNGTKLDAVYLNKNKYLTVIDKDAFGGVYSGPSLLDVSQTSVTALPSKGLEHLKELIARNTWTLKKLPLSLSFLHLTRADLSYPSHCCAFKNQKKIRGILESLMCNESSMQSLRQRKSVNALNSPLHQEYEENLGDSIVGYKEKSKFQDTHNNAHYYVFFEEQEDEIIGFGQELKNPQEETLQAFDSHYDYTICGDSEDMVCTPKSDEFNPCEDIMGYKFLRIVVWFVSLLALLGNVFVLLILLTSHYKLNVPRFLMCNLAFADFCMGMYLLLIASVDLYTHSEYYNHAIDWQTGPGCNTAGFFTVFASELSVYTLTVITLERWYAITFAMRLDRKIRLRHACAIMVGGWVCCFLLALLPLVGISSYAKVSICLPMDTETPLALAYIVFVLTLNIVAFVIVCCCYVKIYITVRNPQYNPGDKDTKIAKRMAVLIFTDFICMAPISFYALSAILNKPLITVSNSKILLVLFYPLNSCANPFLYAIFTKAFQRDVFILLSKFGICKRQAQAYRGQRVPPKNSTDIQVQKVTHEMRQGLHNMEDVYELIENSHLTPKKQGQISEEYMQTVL
Sequence of Nuclear receptor subfamily 1 group I member 2 (Rattus norvegicus) (Q9R1A7 whole entry, looked up): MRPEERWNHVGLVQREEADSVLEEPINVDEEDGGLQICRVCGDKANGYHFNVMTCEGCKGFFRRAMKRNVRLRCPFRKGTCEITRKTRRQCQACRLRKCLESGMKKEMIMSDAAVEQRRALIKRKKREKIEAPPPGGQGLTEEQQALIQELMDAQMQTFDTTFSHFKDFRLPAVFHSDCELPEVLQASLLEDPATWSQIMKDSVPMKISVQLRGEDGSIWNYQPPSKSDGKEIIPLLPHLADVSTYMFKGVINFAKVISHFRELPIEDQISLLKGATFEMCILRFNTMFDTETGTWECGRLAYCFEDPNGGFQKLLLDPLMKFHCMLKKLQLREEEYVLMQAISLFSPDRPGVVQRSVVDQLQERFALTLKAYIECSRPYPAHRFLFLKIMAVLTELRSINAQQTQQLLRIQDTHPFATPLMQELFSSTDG
Sequence of Thyrotropin-releasing hormone receptor (Homo sapiens) (P34981 whole entry, looked up): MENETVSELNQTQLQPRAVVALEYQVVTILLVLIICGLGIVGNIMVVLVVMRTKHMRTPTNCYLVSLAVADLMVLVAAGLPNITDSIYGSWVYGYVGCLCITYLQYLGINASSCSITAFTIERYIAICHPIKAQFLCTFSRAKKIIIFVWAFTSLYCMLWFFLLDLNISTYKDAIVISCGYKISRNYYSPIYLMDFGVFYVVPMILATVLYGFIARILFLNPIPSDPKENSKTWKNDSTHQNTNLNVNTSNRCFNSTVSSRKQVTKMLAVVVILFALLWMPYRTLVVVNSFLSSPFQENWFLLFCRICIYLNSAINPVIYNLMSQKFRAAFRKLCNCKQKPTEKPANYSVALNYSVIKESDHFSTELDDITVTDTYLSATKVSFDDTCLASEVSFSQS

With `CC(C)=CCCC(C)CC(=O)O` (stereo not drawn) the Potency [1] was “inactive”, the Potency [2] was “inactive” and the Potency [3] was “inactive”. The Potency [4] was “inactive”, the Potency [5] was “inactive” and the Potency [6] was “inactive”. The Potency [7] was “inactive”, the outcome [8] was “inactive” and the outcome [9] was “inactive”. For the same compound, the outcome [10] was “inactive”, the Potency [11] was “inactive” and the Potency [12] was “inactive”. The Potency [13] was “inactive”.

For `CC(=O)Nc1ccc(S(N)(=O)=O)cc1`, the Potency [1] was “inactive”, the Potency [2] was “inactive” and the Potency [3] was “inactive”. The Potency [4] was “inactive”, the Potency [6] was “inactive” and the outcome [14] was “inactive”. The outcome [8] was “inactive”, the outcome [9] was “inactive” and the outcome [10] was “inactive”. For the same compound, the Potency [11] was “inactive”, the Potency [12] was “inactive” and the Potency [15] was “inactive”. For the same compound, the outcome [16] was “inactive”, the Potency [17] was “inactive” and the Potency [13] was “inactive”.

In the case of `CC(C)(O)C(=O)c1ccccc1`, the Potency [1] was “inactive”, the Potency [2] was “inactive” and the Potency [3] was “inactive”. The Potency [4] was “inactive”, the Potency [5] was “inactive” and the Potency [6] was “inactive”. The Potency [7] was “inactive”, the outcome [8] was “inactive” and the outcome [9] was “inactive”. The outcome [10] was “inactive”, the Potency [11] was “inactive” and the Potency [12] was “inactive”. The Potency [15] was “inactive”, the outcome [16] was “inactive” and the Potency [17] was “inactive”. The Potency [13] was “inactive”.

In the case of `FC1(F)C(F)(F)C(F)(F)C2(F)C(F)(F)C(F)(F)C(F)(F)C(F)(F)C2(F)C1(F)F` (stereo not drawn), the Potency [1] was “inactive”, the Potency [2] was “inactive” and the Potency [3] was “inactive”. The Potency [4] was “inactive”, the Potency [5] was “inactive” and the Potency [6] was “inactive”. The Potency [7] was “inactive”, the outcome [8] was “inactive” and the Potency [11] was “inactive”. The Potency [12] was “inactive”, the Potency [15] was “inactive” and the outcome [16] was “inactive”. The Potency [17] was “inactive”, the Potency [13] was “inactive” and the max activation [18] was -2.25%. The Potency [19] was “inactive” and the Potency [20] was “inactive”.

For `CCC(=O)OC(C)c1ccccc1` (stereo not drawn), the Potency [1] was “inactive”, the Potency [2] was “inactive” and the Potency [3] was “inactive”. The Potency [4] was “inactive”, the Potency [6] was “inactive” and the Potency [7] was “inactive”. For the same compound, the outcome [8] was “inactive”, the outcome [10] was “inactive” and the Potency [11] was “inactive”. For the same compound, the Potency [12] was “inactive”, the Potency [15] was “inactive” and the outcome [16] was “inactive”. For the same compound, the Potency [17] was “inactive” and the Potency [13] was “inactive”.

For `CCCC(=O)O[C@]1(C(=O)CO)CC[C@H]2[C@@H]3CCC4=CC(=O)CC[C@]4(C)[C@H]3[C@@H](O)C[C@@]21C`, the Potency [1] was “inactive”, the Potency [2] was “inactive” and the Potency [3] was 841 nM (active). For the same compound, the Potency [4] was “inactive”, the Potency [5] was “inactive” and the Potency [7] was “inactive”. For the same compound, the outcome [14] was “inactive”, the outcome [8] was “inactive” and the outcome [9] was “inactive”. The outcome [10] was “inactive”, the Potency [11] was “inactive” and the Potency [12] was “inactive”. For the same compound, the Potency [15] was “inactive”, the outcome [16] was “inactive” and the Potency [17] was “inactive”. The max activation [18] was 8.95%, the Potency [19] was “inactive” and the Potency [20] was “inactive”.

In the case of `CCOC(=O)c1c(C)n(C)c2ccc(O)cc12`, the Potency [1] was “inactive”, the Potency [2] was “inactive” and the Potency [3] was “inactive”. For the same compound, the Potency [4] was “inactive”, the Potency [5] was “inactive” and the Potency [6] was “inactive”. For the same compound, the outcome [14] was “inactive”, the outcome [8] was “inactive” and the outcome [9] was “inactive”. For the same compound, the outcome [10] was “inactive”, the Potency [11] was “inactive” and the Potency [12] was “inactive”. The Potency [15] was “inactive”, the outcome [16] was “inactive” and the Potency [17] was “inactive”. The max activation [18] was -1.63%, the Potency [19] was “inactive” and the Potency [20] was “inactive”.

In the case of `Brc1c(NC2=NCCN2)ccc2nccnc12`, the Potency [1] was “inactive”, the Potency [2] was “inactive” and the Potency [3] was “inactive”. For the same compound, the Potency [4] was “inactive”, the Potency [5] was “inactive” and the Potency [6] was “inactive”. For the same compound, the outcome [14] was “inactive”, the outcome [8] was “inactive” and the Potency [12] was “inactive”. For the same compound, the Potency [15] was “inactive”, the outcome [16] was “inactive” and the Potency [17] was “inactive”.
